Laboratory results as given in the supplement of paper PMC11732987, “Enantioselective OTUD7B fragment discovery through chemoproteomics screening and high-throughput optimisation” (Communications Chemistry, 2025).

Columns and labels:
Test in all cases: log2 ratio of Biotin-Ahx-Ub-VS probe labelling (fragment/DMSO); higher = less target engagement (more negative = stronger competition), active = hit call of the paper (q ≤ 0.05, log2 ratio ≤ -1)
Settings in all cases: compound concentration: 200 uM; treatment time: 3 h
ALG13 = target: T1, ALG13 (UniProt Q9NP73)
T1 sequence (whole entry): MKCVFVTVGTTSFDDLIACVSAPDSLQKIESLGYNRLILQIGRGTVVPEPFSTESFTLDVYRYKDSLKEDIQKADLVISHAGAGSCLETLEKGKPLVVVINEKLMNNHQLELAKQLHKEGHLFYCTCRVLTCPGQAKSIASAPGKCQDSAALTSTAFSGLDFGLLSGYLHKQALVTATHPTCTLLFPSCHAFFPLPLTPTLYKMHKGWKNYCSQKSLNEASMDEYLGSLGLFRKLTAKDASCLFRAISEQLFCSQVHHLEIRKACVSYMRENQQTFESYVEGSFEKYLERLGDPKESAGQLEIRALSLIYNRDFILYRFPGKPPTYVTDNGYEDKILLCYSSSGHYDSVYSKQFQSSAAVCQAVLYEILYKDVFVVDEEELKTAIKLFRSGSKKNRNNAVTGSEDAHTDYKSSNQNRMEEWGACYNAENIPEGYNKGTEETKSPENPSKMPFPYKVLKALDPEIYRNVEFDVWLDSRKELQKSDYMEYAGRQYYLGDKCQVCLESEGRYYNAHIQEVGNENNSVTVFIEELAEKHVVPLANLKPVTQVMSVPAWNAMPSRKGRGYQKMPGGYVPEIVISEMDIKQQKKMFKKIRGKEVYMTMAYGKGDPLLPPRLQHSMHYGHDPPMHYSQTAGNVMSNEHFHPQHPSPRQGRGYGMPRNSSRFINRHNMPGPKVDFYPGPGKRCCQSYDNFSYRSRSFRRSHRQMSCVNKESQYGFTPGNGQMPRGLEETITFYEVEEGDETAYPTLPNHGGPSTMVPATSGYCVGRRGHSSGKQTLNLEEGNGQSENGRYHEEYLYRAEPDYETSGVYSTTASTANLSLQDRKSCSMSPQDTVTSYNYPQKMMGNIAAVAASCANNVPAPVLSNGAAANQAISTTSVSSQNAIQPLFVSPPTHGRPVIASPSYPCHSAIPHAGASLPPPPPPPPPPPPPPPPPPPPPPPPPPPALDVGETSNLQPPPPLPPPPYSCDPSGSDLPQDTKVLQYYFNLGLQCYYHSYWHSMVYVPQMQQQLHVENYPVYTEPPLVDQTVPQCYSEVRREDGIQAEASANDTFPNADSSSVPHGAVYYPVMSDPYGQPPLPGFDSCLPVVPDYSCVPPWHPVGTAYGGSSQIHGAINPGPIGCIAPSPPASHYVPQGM
Method in brief: (§1)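 Fragment (200 µM) or vehicle was incubated for 3 h with triplicate HEK293T lysate samples of 495 µg, which were then treated with Biotin-Ahx-Ub-VS at 0.5 µM final for 1 h. Labelled DUBs were enriched on NeutrAvidin, digested with LysC and trypsin, and analysed by diaPASEF LC-MS/MS. Values are average log2 fragment/vehicle ratios from an unpaired t-test on global-median-normalised Spectronaut label-free quantities, using proteins with ≥2 unique peptides.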

ATXN3 = ATXN3 (UniProt P54252)
Chain of ATXN3 (P54252 whole entry): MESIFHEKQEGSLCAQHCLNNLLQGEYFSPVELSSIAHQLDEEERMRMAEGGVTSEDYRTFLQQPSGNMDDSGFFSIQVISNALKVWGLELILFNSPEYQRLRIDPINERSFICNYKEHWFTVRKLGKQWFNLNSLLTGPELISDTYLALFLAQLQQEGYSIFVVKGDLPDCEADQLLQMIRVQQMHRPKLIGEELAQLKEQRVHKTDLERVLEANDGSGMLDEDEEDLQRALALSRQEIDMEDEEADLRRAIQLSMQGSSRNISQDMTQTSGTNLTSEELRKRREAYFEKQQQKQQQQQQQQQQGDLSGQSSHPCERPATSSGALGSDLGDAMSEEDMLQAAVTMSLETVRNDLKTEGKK
Method in brief: as §1

BAP1 = target: T2, BAP1 (UniProt Q92560)
T2 sequence (whole entry): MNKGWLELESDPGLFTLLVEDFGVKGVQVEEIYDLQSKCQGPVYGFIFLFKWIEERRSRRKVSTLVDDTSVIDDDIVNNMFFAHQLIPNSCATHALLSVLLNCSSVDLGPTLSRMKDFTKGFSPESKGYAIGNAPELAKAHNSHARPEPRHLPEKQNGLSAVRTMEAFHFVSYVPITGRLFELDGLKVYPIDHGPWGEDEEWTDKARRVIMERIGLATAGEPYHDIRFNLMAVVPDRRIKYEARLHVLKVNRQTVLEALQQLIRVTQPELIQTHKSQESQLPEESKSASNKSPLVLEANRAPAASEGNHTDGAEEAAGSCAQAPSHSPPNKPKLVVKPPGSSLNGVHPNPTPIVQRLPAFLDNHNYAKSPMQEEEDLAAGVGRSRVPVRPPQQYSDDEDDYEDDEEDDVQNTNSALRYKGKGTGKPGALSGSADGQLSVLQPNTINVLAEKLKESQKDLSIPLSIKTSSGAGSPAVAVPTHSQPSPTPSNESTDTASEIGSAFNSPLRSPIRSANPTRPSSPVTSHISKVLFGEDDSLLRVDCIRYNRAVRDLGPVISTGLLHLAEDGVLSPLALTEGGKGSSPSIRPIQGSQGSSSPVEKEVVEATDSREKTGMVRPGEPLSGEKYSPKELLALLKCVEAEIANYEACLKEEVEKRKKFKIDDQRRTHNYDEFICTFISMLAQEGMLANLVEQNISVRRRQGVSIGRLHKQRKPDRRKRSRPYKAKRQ
Method in brief: as §1

EIF3F = EIF3F (UniProt O00303)
Chain of EIF3F (O00303 whole entry): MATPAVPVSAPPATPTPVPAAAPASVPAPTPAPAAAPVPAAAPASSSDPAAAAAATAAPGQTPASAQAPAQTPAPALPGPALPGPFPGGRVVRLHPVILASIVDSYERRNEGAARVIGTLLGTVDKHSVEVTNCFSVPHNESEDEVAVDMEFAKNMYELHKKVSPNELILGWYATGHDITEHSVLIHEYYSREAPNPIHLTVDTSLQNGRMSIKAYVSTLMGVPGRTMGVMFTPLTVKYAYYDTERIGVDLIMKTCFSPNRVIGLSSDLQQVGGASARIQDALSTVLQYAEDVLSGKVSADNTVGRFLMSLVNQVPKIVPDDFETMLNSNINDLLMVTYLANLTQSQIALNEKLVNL
Method in brief: as §1

EIF3H = EIF3H (UniProt O15372)
Chain of EIF3H (O15372 whole entry): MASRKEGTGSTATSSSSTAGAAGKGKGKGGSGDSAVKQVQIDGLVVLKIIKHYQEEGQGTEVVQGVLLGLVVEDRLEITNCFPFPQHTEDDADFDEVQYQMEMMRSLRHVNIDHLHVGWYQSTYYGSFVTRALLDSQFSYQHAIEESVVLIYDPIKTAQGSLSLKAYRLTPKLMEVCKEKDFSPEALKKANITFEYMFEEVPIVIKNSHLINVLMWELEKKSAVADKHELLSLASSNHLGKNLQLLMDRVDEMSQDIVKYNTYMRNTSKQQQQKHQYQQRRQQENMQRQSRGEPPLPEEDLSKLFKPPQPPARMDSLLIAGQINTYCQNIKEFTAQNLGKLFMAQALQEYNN
Method in brief: as §1

FAM105A = target: T3, FAM105A (UniProt Q9NUU6)
T3 sequence (whole entry): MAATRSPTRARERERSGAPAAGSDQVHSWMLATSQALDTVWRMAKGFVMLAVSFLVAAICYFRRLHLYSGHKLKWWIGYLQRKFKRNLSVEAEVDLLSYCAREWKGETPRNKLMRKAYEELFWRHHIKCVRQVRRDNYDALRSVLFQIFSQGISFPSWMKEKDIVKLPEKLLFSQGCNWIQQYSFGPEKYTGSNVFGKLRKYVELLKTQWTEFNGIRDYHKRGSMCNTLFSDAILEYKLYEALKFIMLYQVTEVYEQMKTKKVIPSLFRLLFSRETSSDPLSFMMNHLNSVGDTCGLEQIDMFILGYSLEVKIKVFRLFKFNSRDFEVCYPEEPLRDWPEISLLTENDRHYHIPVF
Method in brief: as §1

OTUB1 = OTUB1 (UniProt Q96FW1)
Chain of OTUB1 (Q96FW1 whole entry): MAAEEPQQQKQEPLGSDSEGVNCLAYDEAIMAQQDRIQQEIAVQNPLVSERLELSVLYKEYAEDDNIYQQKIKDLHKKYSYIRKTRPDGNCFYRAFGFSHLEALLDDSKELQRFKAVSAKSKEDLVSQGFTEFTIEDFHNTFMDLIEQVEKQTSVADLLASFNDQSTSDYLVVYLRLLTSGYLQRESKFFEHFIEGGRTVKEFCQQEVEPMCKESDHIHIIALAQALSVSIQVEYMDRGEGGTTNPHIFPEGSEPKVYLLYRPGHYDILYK
Method in brief: as §1

OTUD4 = target: T4, OTUD4 (UniProt Q01804)
T4 sequence (whole entry): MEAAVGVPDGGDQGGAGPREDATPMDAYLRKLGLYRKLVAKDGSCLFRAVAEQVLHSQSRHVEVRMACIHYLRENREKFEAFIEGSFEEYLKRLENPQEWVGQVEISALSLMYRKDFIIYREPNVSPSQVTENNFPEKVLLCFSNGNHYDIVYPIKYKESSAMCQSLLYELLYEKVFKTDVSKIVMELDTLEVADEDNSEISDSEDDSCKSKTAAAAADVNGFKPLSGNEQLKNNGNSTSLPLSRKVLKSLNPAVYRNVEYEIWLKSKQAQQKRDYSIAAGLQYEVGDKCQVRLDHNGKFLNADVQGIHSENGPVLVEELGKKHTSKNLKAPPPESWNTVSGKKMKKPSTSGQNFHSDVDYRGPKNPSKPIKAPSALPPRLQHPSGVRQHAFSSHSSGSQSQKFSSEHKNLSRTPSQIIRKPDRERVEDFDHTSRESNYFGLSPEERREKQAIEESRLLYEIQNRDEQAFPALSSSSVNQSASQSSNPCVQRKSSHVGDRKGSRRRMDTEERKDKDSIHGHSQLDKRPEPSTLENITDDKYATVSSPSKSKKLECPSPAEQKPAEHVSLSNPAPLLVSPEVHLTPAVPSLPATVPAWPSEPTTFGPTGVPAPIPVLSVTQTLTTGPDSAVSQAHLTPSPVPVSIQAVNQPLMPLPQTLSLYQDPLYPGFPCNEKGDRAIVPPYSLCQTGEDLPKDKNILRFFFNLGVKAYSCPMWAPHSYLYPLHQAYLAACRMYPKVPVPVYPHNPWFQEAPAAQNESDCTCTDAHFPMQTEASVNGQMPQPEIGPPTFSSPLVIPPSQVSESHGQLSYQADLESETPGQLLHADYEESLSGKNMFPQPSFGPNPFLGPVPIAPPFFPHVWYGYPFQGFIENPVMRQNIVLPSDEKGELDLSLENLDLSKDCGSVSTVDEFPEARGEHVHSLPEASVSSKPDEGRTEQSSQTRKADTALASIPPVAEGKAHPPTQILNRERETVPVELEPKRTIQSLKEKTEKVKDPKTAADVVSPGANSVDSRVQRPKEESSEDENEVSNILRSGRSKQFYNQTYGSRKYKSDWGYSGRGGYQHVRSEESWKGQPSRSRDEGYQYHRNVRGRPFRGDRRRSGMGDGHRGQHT
Method in brief: as §1

OTUD5 = target: T5, OTUD5 (UniProt Q96G74)
T5 sequence (whole entry): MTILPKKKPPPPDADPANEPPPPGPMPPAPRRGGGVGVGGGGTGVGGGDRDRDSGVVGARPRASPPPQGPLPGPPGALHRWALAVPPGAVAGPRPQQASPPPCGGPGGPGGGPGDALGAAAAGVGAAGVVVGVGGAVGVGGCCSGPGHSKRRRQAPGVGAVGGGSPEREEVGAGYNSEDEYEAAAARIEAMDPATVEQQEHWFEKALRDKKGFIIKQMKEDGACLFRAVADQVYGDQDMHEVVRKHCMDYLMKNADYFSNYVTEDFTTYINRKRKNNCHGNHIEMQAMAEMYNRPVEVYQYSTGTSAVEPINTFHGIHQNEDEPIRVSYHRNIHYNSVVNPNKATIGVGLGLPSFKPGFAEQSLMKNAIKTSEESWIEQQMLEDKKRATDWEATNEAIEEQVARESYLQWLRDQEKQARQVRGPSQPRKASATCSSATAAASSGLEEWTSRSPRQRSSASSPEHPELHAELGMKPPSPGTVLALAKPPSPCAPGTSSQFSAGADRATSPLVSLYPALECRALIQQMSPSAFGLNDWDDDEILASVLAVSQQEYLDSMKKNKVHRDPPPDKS
Method in brief: as §1

Measured: log2 ratio of Biotin-Ahx-Ub-VS probe labelling

CN(C(=O)CCl)c1nc2ccccc2s1
active: OTUD5 -1.02
inactive: ALG13 0.217 | ATXN3 -0.82 | BAP1 -0.457 | EIF3F -0.117 | EIF3H 0.0319 | FAM105A 0.108 | OTUB1 -0.597 | OTUD4 -0.0109
